In the library only some 3.7% were active in any assay of this set; here they are far more common.
RGS4 inhibitor – human RGS4 inhibition; P49798; Transcreener GDP fluorescence polarization, RGS4-accelerated GTP hydrolysis; Potency, µM (titrated, usually from 114 µM), for the others: top-dose activity change, negative = inhibition, usual class: inhibitors; actives 0.039% (n = 390,000); AID 504845; note: potency is the fitted concentration of half-maximal effect; % is set by controls: 0 for no effect and ±100 for the full control effect; nearly all actives have a fitted effect of over 75% in size
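MLSMR compounds (23 nl, pin-transferred) preincubated 10 min at room temperature with a 500nM (2x) first reagent, then RGS4 at 900nM (2x) plus Transcreener GDP mix added; fluorescence polarization (620/688 nm) read before and after 90 min at 30 °C.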
BRCA1 expr up – increases BRCA1 expression | actives 1.1% (n = 380,000) | Potency, µM (titrated, usually from 46.1 µM), for inactives: top-dose activation, actives largely listed as activators | AID 624202 | MCF7-BRCA1-FFLuc reporter, luminescence, 48 h; response scale: scaled: vehicle 0%, 10 µM genistein 100%; note: potency is the fitted concentration of half-maximal effect; nearly all actives have a fitted effect of over 80% in size
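48 h compound treatment of MCF7-BRCA1-FFLuc cells (phenol-red free MEM, 37 °C), then 15 min with luciferase substrate and luminescence imaging.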
D3 antag – D3 dopamine receptor (human) antagonism; max response, negative = inhibition, %; D3R cells, DiscoveRx beta-arrestin luminescence, antagonist mode; stronger effect = lower value; actives 2.5% (n = 360,000); P35462; in the data active = max response below about -50%; inconclusive = no clear call, values can overlap the other calls; note: % is set by controls: 0 for no effect and ±100 for the full control effect
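Cells expressing the human receptor were seeded at 1500 cells/well, incubated overnight at 37 degrees C in 5% CO2, then exposed to library compounds with dopamine controls for 90 minutes at 37 degrees C before luminescent detection.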
B2AR arrestin – beta2AR (human) beta-arrestin recruitment activity. AID 492947. Potency, µM (top dose mostly 46.1 µM), for inactives: top-dose activation, hits mostly activators. beta-arrestin recruitment to beta2AR, cell-based reporter. P07550. actives 0.02% (n = 330,000);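 note: potency is the fitted concentration of half-maximal effect; 0% = DMSO controls and full agonism = EC100 isoproterenol or metaproterenol; nearly all actives have a fitted effect of over 65% in size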
D3 ag – D3 dopamine receptor (human) agonism | D3R DiscoveRx beta-arrestin cells, luminescence, 90 min | max activation, % | actives 0.58% (n = 410,000) | AID 652048; in the data active = max activation above about 30%; note: 0% is about no effect
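Cells at 1500/well, incubated overnight, then treated with pinned compounds (dopamine as control) for 90 min at 37 degrees C. DiscoveRx reagent added for 30 - 60 minutes at room temperature; luminescence read.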
PTHR1 agonist – agonists of human PTHR1 parathyroid hormone receptor. Potency, µM (top dose mostly 115 µM), without a hit: top-dose activation, hits mostly activators. Q03431. actives 0.075% (n = 410,000). AID 743266. HEK293 GP2 PTHR1 cells, GloSensor cAMP luminescence, 1 h; note: potency is the fitted concentration of half-maximal effect; nearly all actives have a fitted effect of over 55% in size
Target sequence (Q03431 whole entry, looked up): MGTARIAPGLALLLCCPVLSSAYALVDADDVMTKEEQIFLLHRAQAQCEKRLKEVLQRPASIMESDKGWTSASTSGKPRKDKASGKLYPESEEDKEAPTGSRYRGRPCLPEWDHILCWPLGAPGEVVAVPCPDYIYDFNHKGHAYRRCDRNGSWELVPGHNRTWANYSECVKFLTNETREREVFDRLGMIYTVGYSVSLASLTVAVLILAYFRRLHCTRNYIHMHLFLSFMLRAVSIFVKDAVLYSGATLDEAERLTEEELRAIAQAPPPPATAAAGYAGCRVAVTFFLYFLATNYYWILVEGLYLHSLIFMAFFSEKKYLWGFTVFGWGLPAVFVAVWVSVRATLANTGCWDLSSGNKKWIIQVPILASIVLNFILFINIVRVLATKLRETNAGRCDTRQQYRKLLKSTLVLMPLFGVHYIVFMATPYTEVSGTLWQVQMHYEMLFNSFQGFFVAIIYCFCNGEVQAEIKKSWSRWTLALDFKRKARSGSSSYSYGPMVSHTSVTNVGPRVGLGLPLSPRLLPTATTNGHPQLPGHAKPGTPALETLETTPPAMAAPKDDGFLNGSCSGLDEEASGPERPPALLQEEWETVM
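HEK-293-derived GP2 cells expressing PTHR1 and a GloSensor cAMP reporter, 3,000/well, plated overnight, given luciferin plus IBMX (each 0.5 mM as added) for 1 h at 37 °C, then compound for 1 h at 37 °C. Luminescence was read after 15 min at room temperature.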
* = called active by the depositor; ! = not active in a repeat; [ ] = dose if it differs, or a comment. Unless noted, calls come from the whole dose curve; as a rule, active = well fitted curve in the direction sought with a large enough effect; inconclusive = small, poorly fitted or top-dose-only effect, or another doubt; inactive = no such curve, though single readings can be large; an effect the other way counts as inactive or inconclusive.

Results for COc1ccc2sc(-c3ccc(N(C)C)cc3)c(C#CCCO)c2c1 ?
RGS4 inhibitor: -12.2%; BRCA1 expr up: -77.5%; D3 antag: 122.3; B2AR arrestin: 2.8%; D3 ag: 32.1*; PTHR1 agonist: -12.8%

What do the screens show for `Cn1cccc1/C=C1\SC(=O)N(c2ccc(O)cc2)C1=O`?
RGS4 inhibitor: 4.2%; BRCA1 expr up: 10µM*; D3 antag: 6.1; B2AR arrestin: -0.3%; D3 ag: -4.7; PTHR1 agonist: -9.4%

How did C/C(=N\Nc1cc(N2CCCCC2)nc(C)n1)c1ccc(Br)cc1 do in these assays?
RGS4 inhibitor: -16.3%; BRCA1 expr up: -45.4%; D3 antag: 23.5; B2AR arrestin: 0.1%; D3 ag: 67.3*; PTHR1 agonist: -12.4%

How did O=S(=O)(NCc1nc2ccccc2[nH]1)c1ccccc1 do in these assays?
RGS4 inhibitor: 0.1%; BRCA1 expr up: 10.6%; D3 antag: -1.8; B2AR arrestin: -2.1%; D3 ag: 1.6; PTHR1 agonist: -1.4%

How did NC(=O)c1sc2nc(-c3ccco3)ccc2c1N do in these assays?
RGS4 inhibitor: -50.9%; BRCA1 expr up: 2.51µM*; D3 antag: -5.2; B2AR arrestin: inconclusive; D3 ag: 5.7; PTHR1 agonist: inactive

How did CC1CCC(C(C)C)C(OC(=O)Cn2c(-c3ccc(Br)cc3)[n+](C)c3ccccc32)C1 (stereo not drawn) do in these assays?
RGS4 inhibitor: inconclusive; BRCA1 expr up: -64.6%; D3 antag: -66.6*!; B2AR arrestin: 0.0%; D3 ag: -7.9; PTHR1 agonist: -53.2%

How did CCN(CC)c1ccc(NC(=O)CN(C)S(=O)(=O)c2cccc3nsnc23)c(C)c1 do in these assays?
RGS4 inhibitor: 8.0%; D3 ag: 3.9; PTHR1 agonist: inactive

How did Cc1ccc(NC(=O)c2ccc(NCCCN3CCOCC3)c([N+](=O)[O-])c2)cc1Cl do in these assays?
RGS4 inhibitor: -15.8%; BRCA1 expr up: -40.8%; D3 antag: -50.7*; B2AR arrestin: -0.4%; D3 ag: -14.5; PTHR1 agonist: -17.7%

What do the screens show for `CC(C)CCN(C(=O)Cc1ccc(Cl)c(Cl)c1)c1c(N)n(Cc2ccccc2)c(=O)[nH]c1=O`?
RGS4 inhibitor: 8.5%; BRCA1 expr up: -68.4%; D3 antag: -72.2*; B2AR arrestin: 0.0%; D3 ag: -13.5; PTHR1 agonist: -38.3%

Results for NC(=O)c1cccc(Nc2nc(C(N)COCc3ccccc3)cs2)n1 (stereo not drawn) ?
BRCA1 expr up: -27.0%; D3 antag: -64.6*; D3 ag: -2.3; PTHR1 agonist: -6.0%

How did CN(C)CCNc1ncnc2c1cnn2-c1cccc(Cl)c1 do in these assays?
RGS4 inhibitor: 26.6%; D3 ag: -17.3; PTHR1 agonist: -51.4%

How did COc1cccc(CCc2nnc(CCC(=O)N3CCN(Cc4ccccn4)CC3)o2)c1 do in these assays?
RGS4 inhibitor: -11.1%; BRCA1 expr up: -27.3%; D3 antag: 7.1; B2AR arrestin: 0.0%; D3 ag: 0.6; PTHR1 agonist: -43.7%

What do the screens show for `O=C1CC(c2ccco2)CC(O)=C1C=Nc1cc(Cl)ccc1O` (stereo not drawn)?
RGS4 inhibitor: 15.7%; BRCA1 expr up: -51.0%; D3 antag: 0.0; B2AR arrestin: -0.7%; D3 ag: -9.0; PTHR1 agonist: inactive

What do the screens show for `C[N+](C)(C)c1ccc(/C=C/c2ccnc3ccccc23)cc1`?
BRCA1 expr up: -25.4%

How did Cc1cc([N+](=O)[O-])ccc1-c1ccc(/C=N/NC(=O)c2ccc(Br)o2)o1 do in these assays?
RGS4 inhibitor: -16.9%; BRCA1 expr up: -100.3%; D3 antag: -53.8*; B2AR arrestin: 0.3%; D3 ag: -2.3; PTHR1 agonist: -10.1%

Results for COC(=O)c1cc(-c2cc(OC)ccc2OC)nc2c1c(=O)n(C)c(=O)n2Cc1ccccc1 ?
RGS4 inhibitor: -3.9%; BRCA1 expr up: -27.6%; D3 antag: -78.9*; B2AR arrestin: -0.3%; D3 ag: -28.7; PTHR1 agonist: -2.0%

Results for Cc1cc2oc(=O)c(CC(=O)NCCc3ccccc3)c(C)c2c2occ(C(C)(C)C)c12 ?
RGS4 inhibitor: 5.7%; D3 ag: 4.8; PTHR1 agonist: inactive
